Experimental data from PubChem BioAssay (NCI).
About 79,000 compounds went through this panel and 15% of them were active in at least one assay; those are over-represented in the sample as a whole. Unmarked numbers belong to inactive results. Calls of active or inactive are those of the source. No stated cut-off is given here; in the data, active means growth inhibition above about 70%; inactive means the rest.

Columns and labels:
[1] = NCI Yeast Anticancer Drug Screen. Data for the rad50 strain (AID 155);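 further: 0% = growth of vehicle-only cultures of the same strain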; details: S. cerevisiae rad50 strain growth inhibition; at 50.0 µM; active compounds read high
Procedure, shortened: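 Growth of the mutant yeast was measured after compound exposure and referenced to vehicle-treated cultures.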

[2] = NCI Yeast Anticancer Drug Screen. Data for the mec2-1 strain (AID 157); details: S. cerevisiae mec2-1 strain, at 50.0 µM, active compounds read high
Procedure, shortened: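 Yeast mec2-1 mutant treated with compound. Readout: growth inhibition vs vehicle controls.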

[3] = NCI Yeast Anticancer Drug Screen. Data for the sgs1 mgt1 strain (AID 161);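 further: 0% = growth of cultures given vehicle only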; details: S. cerevisiae sgs1 mgt1 strain, at 50.0 µM, active compounds read high
Procedure, shortened: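 Read-out: growth inhibition vs vehicle controls. Cells: mutant yeast strain deficient in DNA damage repair.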

[4] = NCI Yeast Anticancer Drug Screen. Data for the cln2 rad14 strain (AID 165);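 further: 0% = growth equal to vehicle treated cultures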; details: S. cerevisiae cln2 rad14 strain, at 50.0 µM, active compounds read high
Procedure, shortened: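 cln2 rad14 yeast strain; compound exposure; growth inhibition read vs vehicle controls.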

[5] = NCI Yeast Anticancer Drug Screen. Data for the bub3 strain (AID 167); details: S. cerevisiae bub3 mutant strain, at 50.0 µM, active compounds read high
Procedure, shortened: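 Whole-cell yeast assay. The mutant strain was incubated with compounds, and growth inhibition was determined by comparison with vehicle-treated cells.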

[6] = NCI Yeast Anticancer Drug Screen. Data for the mlh1 rad18 strain (AID 175); details: S. cerevisiae mlh1 rad18 strain growth inhibition; at 50.0 µM; active compounds read high
Procedure, shortened: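 Yeast w/ defined DNA-repair lesions; compound exposure; growth vs vehicle controls → % inhibition.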

Compound	growth inhibition [1]	growth inhibition [2]	growth inhibition [3]	growth inhibition [4]	growth inhibition [5]	growth inhibition [6]
CN(C)CCNc1nnc(NCCN(C)C)c2cc3ccccc3cc12	-0.7%	27.3%	-2.45%	10.5%	-1.4%	7.45%
CC(=O)N(c1ccc(F)c(F)c1)c1ccc(F)c(F)c1	-18.3%	-5.55%	-0.9%	1.5%	19.6%	14.2%
COc1ccc(CCN=C(c2ccccc2)c2ccccc2)cc1OC	22.4%	10.2%	8.75%	-27.4%	10.3%	12.7%
COCCCCCOC	5.55%	-14.8%	-3.4%	6.6%	12.3%	1.55%
O=C(Cc1nc2ccccc2o1)C(=O)Nc1ccc(Cl)cc1Cl	10.7%	-4.6%	0.8%	17.1%	-15.7%	16.2%
CN(C)P1(=O)N(c2ccc(Cl)cc2)P(=O)(N(C)C)N1c1ccc(Cl)cc1 (configuration not stated)	-14.2%	-35.6%	-13.1%	2%	-25%	-13.3%
O=C1NC(=O)C(CCI)N1 (configuration not stated)	11.2%	0.15%	23.1%	16.9%	-15.2%	-12.7%
N#C/C(N)=C(/C#N)N=Cc1ccccc1	15.9%	21.3%	8.4%	-64.4%	7.2%	18.9%
Cc1cn(C2CC(OC(=O)C(Cc3ccccc3)NC(=O)OCc3ccccc3)C(COC(=O)C(Cc3ccccc3)NC(=O)OCc3ccccc3)O2)c(=O)[nH]c1=O (configuration not stated)	-14.9%	-3.65%	-13.3%	-26.7%	-12.9%	14.3%
CCCCOC(=O)CC(C(=O)OCCCC)N1CCNCC1 (configuration not stated)	-0.05%	-9.95%	-4.15%	-50.6%	-1.2%	-3.1%
Cc1ccc(S(=O)(=O)NC(=O)C2S(=O)(=O)OCCOS2(=O)=O)cc1	-2.75%	4.15%	-7.1%	-1.85%	-11.3%	-16.4%
CN(C)C(=O)Nc1cccc(OC(=O)NCCCl)c1	6.55%	52.5%	30.7%	0.9%	41%	20.7%
O=C(C[N+]12CN3CN(CN(C3)C1)C2)c1cccc2ccccc12	11.2%	-11.6%	9.35%	-3.2%	-4.7%	14.6%
CC(C#N)OCCO (configuration not stated)	9.3%	-2.3%	7.85%	-1.85%	-6.7%	5.15%
CCOC(=O)C(=O)OCC	24.9%	-1.05%	-19.1%	-3.7%	29.8%	13.8%
COc1ccc(C2OC(=N)C(=S)N2C)cc1O (configuration not stated)	-5.9%	-15.6%	-13.2%	-22.7%	2.5%	-4.15%
Cc1nc2nncn2c(=O)[nH]1	9.35%	-0.4%	31.8%	15.4%	6.1%	17.9%
Cc1cccc[n+]1CC(=O)c1ccccc1	17.2%	31.2%	34.5%	-3.65%	18.6%	20.9%
O=c1cc(-c2ccccc2)oc2c(-c3cc(Cl)cc4c(=O)cc(-c5ccccc5)oc34)cc(Cl)cc12	-6.65%	23.4%	13.7%	-3.1%	-2.2%	79.3% (active)
CC(=O)N(C(=O)CC(=O)N1N=C(C)C(N=Nc2cccc([N+](=O)[O-])c2)C1=O)c1ccc(Cl)cc1 (configuration not stated)	-10.3%	-4.5%	-5.9%	-11.2%	-15.1%	2%
CC(=O)Oc1cc2c(cc1C(NC(N)=O)c1ccc3c(c1)OCO3)OCO2 (configuration not stated)	1.95%	2.7%	1.55%	-11.2%	16.4%	12.4%

Compound	growth inhibition [1]	growth inhibition [2]	growth inhibition [3]	growth inhibition [4]	growth inhibition [5]	growth inhibition [6]
CCCCCc1ccc2oc(=O)c3ccc(C)cc3c2c1O	-9.7%	8.7%	16.2%	-16.8%	-25.3%	-5.6%
OC1CCC(c2ccccc2)CC1 (configuration not stated)	29.1%	11.8%	19.9%	15.7%	4.75%	7.35%
Nc1nc(F)nc2c1ncn2C1OC(CO)C(O)C1O (configuration not stated)	-10.3%	2.25%	8.25%	0.1%	2.15%	-12.2%
CCOc1cc(C)c2cccc(C)c2n1	17.1%	-0.35%	-13.6%	6.25%	2%	13.8%
COc1ccc2nc3cc(Cl)ccc3c(NCCCC3CCCN4CCCCC34)c2c1 (configuration not stated)	50%	40.5%	2%	6.15%	11.7%	38.4%
C=CCCCCCCCCC(=O)NCCN1CCOCC1	84.5% (active)	93.8% (active)	99.2% (active)	93.8% (active)	91.8% (active)	98.2% (active)
Cc1cc(C)c(NC(=O)Nc2ccc(C(Cl)(Cl)Cl)cc2)c(C)c1	4.9%	11.5%	8.8%	7%	2.9%	2.8%
[O-]c1c[n+](CCCC[n+]2cc([O-])on2)no1	-5.4%	-32.8%	-13.3%	3.55%	-60.7%	-1.95%
O=C=Nc1ccc(Cc2ccc(N=C=O)cc2)cc1	-13.7%	6.7%	-7.45%	-15.2%	-23.9%	-36.5%
CN(C)n1c(O)c(N=O)sc1=S	-30.9%	-6.25%	-7.65%	-25.7%	-10.1%	5.55%
CNc1ccc(C(=O)NC(CCC(=O)O)C(=O)O)cc1I (configuration not stated)	36.6%	-6.2%	-4.1%	0.15%	5.5%	10.3%
NC(=O)C1C[C@@H](O)CN1C(=O)c1ccc2c(c1)OCO2 (some centres not stated)	-11.6%	-9.8%	-24.6%	6.5%	3.05%	1.25%
CC1(C)CC(=O)N(Nc2ccccc2)C1=O	-8.55%	-7.6%	-8.8%	-7.35%	-12.7%	-13.7%
c1ccc(C(=C2C(=C(c3ccccc3)c3ccccc3)c3nc4ccccc4nc32)c2ccccc2)cc1	26.8%	8.8%	7%	16.9%	-1.05%	8.1%
O=C1NC2(CCN(Cc3ccccc3)CC2)Nc2ccccc21	-10.4%	1.6%	-10.4%	-24.1%	2.8%	-6.75%
c1ccc([P+](CCNCCNCC[P+](c2ccccc2)(c2ccccc2)c2ccccc2)(c2ccccc2)c2ccccc2)cc1	6.3%	9.25%	-13.8%	5.65%	-5.2%	-0.6%
COC1/C=C/OC2(C)Oc3c(C)c(O)c4c(O)c(c5c(nc(-c6ccco6)n5-c5ccccc5)c4c3C2=O)NC(=O)/C(C)=C\C=C\C(C)C(O)C(C)C(O)C(C)C(OC(C)=O)C1C (configuration not stated)	-6.2%	-13.8%	-19.8%	14.2%	-18.8%	-22.7%
CN1COc2c3c(c4ccccc4c2C1)CN(C)CO3	7.1%	2.35%	1.2%	-16.9%	6.35%	-0.3%
CC(=O)CCCCc1ccccc1	-1.45%	-8.45%	-9.3%	-71.6%	-9.2%	-1%
C[C@@]12CCC(=O)c3coc(c31)C(=O)c1cc3c(cc12)C(=O)C=CC3=O	92% (active)	93.2% (active)	93.2% (active)	91.4% (active)	92.2% (active)	91.9% (active)
C1CCC(NCSC2=NCCS2)CC1	36.5%	-4.7%	0.05%	-29.8%	7.95%	1.9%
